Bioassay records as filed in PubChem.
UGM FP inh – Mtb UDP-galactopyranose mutase inhibition; P9WIQ1; purified UGM, fluorescence polarization probe displacement; inhibition, % at 10 µM; hit rate 0.06% among 320,000; in the data active = inhibition above about 10%, passing the limit was not always enough; inconclusive = no clear call, values can overlap the other calls
Target sequence (P9WIQ1 whole entry, looked up): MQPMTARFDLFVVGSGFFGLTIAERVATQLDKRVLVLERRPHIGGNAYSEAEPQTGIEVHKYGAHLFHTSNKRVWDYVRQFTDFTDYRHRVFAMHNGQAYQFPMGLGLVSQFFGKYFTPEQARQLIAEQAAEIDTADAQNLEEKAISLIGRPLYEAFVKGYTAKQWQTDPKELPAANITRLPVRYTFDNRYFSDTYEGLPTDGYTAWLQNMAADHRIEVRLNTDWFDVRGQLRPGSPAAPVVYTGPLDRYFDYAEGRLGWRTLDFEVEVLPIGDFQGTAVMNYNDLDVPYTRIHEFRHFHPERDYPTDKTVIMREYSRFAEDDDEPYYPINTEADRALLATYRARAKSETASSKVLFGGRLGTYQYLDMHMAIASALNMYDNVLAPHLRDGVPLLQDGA
Mtb betalactam – beta-lactam sensitization of Mtb H37Rv. M. tuberculosis H37Rv growth with meropenem, percent inhibition. inhibition, % at 25 µM. hit rate 0.27% among 330,000. AID 434955; call rule not given here;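 also: growth measured after seven days incubation then overnight dye step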
Rv3671c inh – inhibits the M. tuberculosis serine protease Rv3671c | inhibition, % at 5.96 µM | hit rate 0.048% among 320,000 | AID 2606; in the data active = inhibition above about 38%;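 also: extracellular domain of Rv3671c used as enzyme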
PriA SSB inh – blocks PriA binding to SSB C-terminal tail | AlphaScreen SSBct-PriA binding, biotinylated peptide | inhibition, % at 33 µM | hit rate 0.6% among 430,000 | AID 1272365; in the data active = inhibition mostly above about 37%, no sharp cut-off; inactive = mostly below about 20%
RecA splice inh – Mtb RecA intein splicing inhibition; inhibition, % (concentration not given with the values); hit rate 0.75% among 290,000; AID 2221; P9WHJ3; cell-free RecA intein splicing, fluorescence; in the data active = inhibition above about 30%; inconclusive = no clear call, values can overlap the other calls
Of the large screens only hits and unclear results are named; the others gave an inactive call; ! = not confirmed by another sample. Hits are enriched below; roughly 1.1% of the tested compounds scored in any of these assays.

CSc1cccc2cccnc12	PriA SSB inh 75 (no result: UGM FP inh, Mtb betalactam, Rv3671c inh, RecA splice inh)
Cc1ccn(-c2ccc(Nc3ccc(NC(=O)c4ccco4)cc3)nn2)n1	PriA SSB inh 55 (no result: UGM FP inh, Mtb betalactam, Rv3671c inh, RecA splice inh)
CCOC(=O)c1nn(-c2ccc(OC)cc2)c(=O)c2c(N)scc12	RecA splice inh 47
O=c1n(CCNS(=O)(=O)c2ccccc2C(F)(F)F)nc(-c2ccco2)n1C1CC1	none (no result: UGM FP inh, Mtb betalactam, Rv3671c inh, RecA splice inh)
O=C(CSc1cccc2cccnc12)N1CCCC1	PriA SSB inh 79
CN(C)c1ccc(N=Nc2ccccc2Br)cc1	PriA SSB inh 57
Cc1ccc2[nH]c(-c3cccc(F)c3)cc(=O)c2c1	none
O=C(C1=C(c2ccccc2)C(=O)c2ccccc2C1=O)c1ccccc1	RecA splice inh 36 (no result: UGM FP inh, Mtb betalactam, Rv3671c inh)
CCOC(=O)N1CCC(c2cc(=O)n3[nH]c(C)c(-c4ccc(F)cc4)c3n2)CC1	PriA SSB inh 55
COc1cccc(-n2ccnc2SCC(=O)Nc2ccccc2C(F)(F)F)c1	PriA SSB inh 44 (no result: UGM FP inh, Mtb betalactam, Rv3671c inh, RecA splice inh)
N#CCCn1cc(C=C2C(=O)NC(=O)NC2=O)c(-c2ccccc2)n1	none
CCCNC(=O)CSc1ccc(NC(=O)c2ccccc2)nn1	none (no result: UGM FP inh, Mtb betalactam, Rv3671c inh, RecA splice inh)
Oc1ccc(C=NNc2nc(N3CCCC3)nc(N3CCCC3)n2)cc1O	none (no result: UGM FP inh, Mtb betalactam, Rv3671c inh, RecA splice inh)
Cc1cccc(N2C(=O)c3cccc4c(N)ccc(c34)C2=O)c1	UGM FP inh 39
Cc1cc(C)c2c(c1)c(-c1ccccc1)c(-c1ccccc1)n2C[C@@H](O)CNC1CCCC1	PriA SSB inh 45 (no result: UGM FP inh, Mtb betalactam, Rv3671c inh, RecA splice inh)
Cc1cc(=O)[nH]c(NN=Cc2ccccn2)n1	PriA SSB inh 83 (no result: UGM FP inh, Mtb betalactam, Rv3671c inh, RecA splice inh)
COc1ccc2sc(N(CCCN3CCOCC3)C(=O)c3cccc([N+](=O)[O-])c3)nc2c1	PriA SSB inh 47 (no result: UGM FP inh, Mtb betalactam, Rv3671c inh, RecA splice inh)
CCc1cccc2sc(N(CCCn3ccnc3)C(=O)c3cccc(OC)c3OC)nc12	PriA SSB inh 42 (no result: UGM FP inh, Mtb betalactam, Rv3671c inh, RecA splice inh)
COc1cccc(-n2ccnc2SCC(=O)Nc2ccccc2F)c1	none
O=C(CNc1ccccc1)N/N=C/c1ccc([N+](=O)[O-])o1	none (no result: PriA SSB inh)
Cc1ccc2c(c1)c1c(n2CC(O)CNC2CCCC2)CCCC1 (stereo unspecified)	none
COc1ccc(CC(=O)Nc2ccc3nc(C)n(-c4ccc(F)cc4)c(=O)c3c2)cc1OC	none (no result: UGM FP inh, Mtb betalactam, Rv3671c inh, RecA splice inh)
Cc1ccc2[nH]c(-c3cccc(N)c3)cc2c1	PriA SSB inh 39
COc1ccccc1NC(=O)NCCc1ccc2c(c1)CCCN2C	PriA SSB inh 56 (no result: UGM FP inh, Mtb betalactam, Rv3671c inh, RecA splice inh)
CCCN1CCCc2cc(CCNS(=O)(=O)c3ccccc3Br)ccc21	PriA SSB inh active! (no result: UGM FP inh, Mtb betalactam, Rv3671c inh, RecA splice inh)
Cc1ccc(Nc2ccc(NC(=O)Cc3ccccc3)cc2)nn1	none (no result: UGM FP inh, Mtb betalactam, Rv3671c inh, RecA splice inh)
COc1ccc(OC)c2sc(N(CCCn3ccnc3)C(=O)COc3ccccc3)nc12	PriA SSB inh 73 (no result: UGM FP inh, Mtb betalactam, Rv3671c inh, RecA splice inh)
C#CCSc1cccc2cccnc12	none (no result: UGM FP inh, Mtb betalactam, Rv3671c inh, RecA splice inh)
CCOC(=O)C1=C(c2ccccc2)O/C(=C(/C#N)C(F)(F)F)S1	RecA splice inh 42 (no result: PriA SSB inh)
CCN(CCCNC(=O)CC(C(=O)N1CCc2ccccc21)n1ccnc1)c1cccc(C)c1 (stereo unspecified)	PriA SSB inh 47
CCOC(=O)N1CCC(c2cc(=O)n3[nH]c(-c4ccccc4)cc3n2)CC1	none
CCOC(=O)c1c(C)c2c(n1C)CCCC2=NO	none (no result: UGM FP inh, Mtb betalactam, Rv3671c inh, RecA splice inh)
COc1cc(OC)cc(C(=O)Nc2nc(-c3nnn(-c4cc(F)ccc4F)c3C)ns2)c1	none (no result: UGM FP inh, Mtb betalactam, Rv3671c inh, RecA splice inh)
O=C(Nc1ccccc1Cc1nc(-c2ccncc2)no1)Nc1ccccc1C(F)(F)F	none (no result: UGM FP inh, Mtb betalactam, Rv3671c inh, RecA splice inh)
COc1ccccc1NC(=O)NCCn1nc(-c2ccc(C)cc2)ccc1=O	none (no result: UGM FP inh, Mtb betalactam, Rv3671c inh, RecA splice inh)
Nc1nc(N)nc(-c2ccccn2)n1	PriA SSB inh 78
COc1ccc(N=Nc2nc3ccc(Br)cc3n2C)cc1	UGM FP inh 66
C=CCSc1cccc2cccnc12	PriA SSB inh 125 (no result: UGM FP inh, Mtb betalactam, Rv3671c inh, RecA splice inh)
Cc1cccc2sc(N(CCCN(C)C)C(=O)c3ccc(Cl)s3)nc12	none
Cc1c(Cl)ccc2sc(N(CCCn3ccnc3)C(=O)COc3ccccc3)nc12	PriA SSB inh 43 (no result: UGM FP inh, Mtb betalactam, Rv3671c inh, RecA splice inh)
CCCN1CCCc2cc(CCNC(=O)COc3cccc(C)c3)ccc21	PriA SSB inh 90 (no result: UGM FP inh, Mtb betalactam, Rv3671c inh, RecA splice inh)
Cc1cc(-c2nnc(NC(=O)C3COc4ccccc4O3)o2)n(C)n1 (stereo unspecified)	PriA SSB inh 44 (no result: UGM FP inh, Mtb betalactam, Rv3671c inh, RecA splice inh)
Cc1csc(NC(=O)C2CCN(Cc3nc4ccccc4[nH]3)CC2)n1	none (no result: UGM FP inh, Mtb betalactam, Rv3671c inh, RecA splice inh)
CCOc1ccc2nc(N(CCCn3ccnc3)C(=O)COc3ccccc3)sc2c1	none (no result: UGM FP inh, Mtb betalactam, Rv3671c inh, RecA splice inh)
O=C(c1cc2cc([N+](=O)[O-])ccc2oc1=O)n1cccn1	PriA SSB inh 56
c1cnc2c(SSc3cccc4cccnc34)cccc2c1	none (no result: UGM FP inh, Mtb betalactam, Rv3671c inh, RecA splice inh)
CCCN1CCCc2cc(CCNC(=O)COc3ccccc3C)ccc21	PriA SSB inh 68 (no result: UGM FP inh, Mtb betalactam, Rv3671c inh, RecA splice inh)
O=[N+]([O-])c1c(NCCCO)cc(N2CCCCCC2)c2nonc12	none
CN(C)C(=O)CSc1cccc2cccnc12	PriA SSB inh 94
